Drawing on PubChem BioAssay (EPA / NIEHS), this text covers outcome and AC50 for 24 molecules.

Common to all, as to conditions: mRNA level, 48 h; actives raise or lower the signal
Read-out in assay [1]: NAD(P)H dehydrogenase [quinone] 1 (NQO1), NQO1 (gene 1728)
As to the kind of experiment: LTEA_HepaRG_NQO1: Life Technologies and Expression Analysis (LTEA) Assay for NAD(P)H dehydrogenase [quinone] 1 (NQO1) using HepaRG (AID 2283526). An outline of the steps: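 Differentiated human HepaRG cells in serum-free induction medium, dosed in duplicate for 48 h at 8 half-log concentrations up to 100 uM in 0.5% DMSO. NQO1 mRNA by qRT-PCR normalized to ACTB, GAPDH, POLR2A; bidirectional fit versus DMSO baseline.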

Read-out in assay [2]: Nuclear factor erythroid 2-related factor 2 (Homo sapiens) (UniProt Q16236)
As to the kind of experiment: LTEA_HepaRG_NFE2L2: Life Technologies and Expression Analysis (LTEA) Assay for Nuclear factor erythroid 2-related factor 2 (NFE2L2) Transcription Factor using HepaRG (AID 2283527).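 As to outcome: TaqMan qRT-PCR transcript level normalised to ACTB GAPDH and POLR2A housekeeping genes.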 Summed up: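 Transcript level of NFE2L2 is the read-out, measured by microfluidic TaqMan qRT-PCR and normalized to three housekeeping genes. Human HepaRG cultures received test chemical for 48 h at up to 100 uM in half-log steps. Gain or loss of signal is fitted relative to 0.5% DMSO.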

Read-out in assay [3]: succinate dehydrogenase complex iron sulfur subunit B (SDHB), SDHB (gene 6390)
As to the kind of experiment: LTEA_HepaRG_SDHB: Life Technologies and Expression Analysis (LTEA) Assay for succinate dehydrogenase complex iron sulfur subunit B (SDHB) using HepaRG (AID 2283528). An outline of the steps: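 Readout is SDHB transcript level by qRT-PCR, normalised to three housekeeping genes and fitted bidirectionally against 0.5% DMSO vehicle. Human HepaRG cells were treated for 48 h at up to 100 uM.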

Read-out in assay [4]: Signal transducer and activator of transcription 3 (Homo sapiens) (UniProt P40763)
As to the kind of experiment: LTEA_HepaRG_STAT3: Life Technologies and Expression Analysis (LTEA) Assay for Signal transducer and activator of transcription (STAT3) using HepaRG (AID 2283529). An outline of the steps: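 Read-out is STAT3 mRNA level by qRT-PCR, normalized to three housekeeping genes, in human HepaRG liver cells treated for 48 h. Concentrations ran from 100 uM downward in half-log steps; curves were fitted for gain or loss relative to 0.5% DMSO.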

Read-out in assay [5]: Transforming Growth Factor (TGFA), TGFA (gene 7039)
As to the kind of experiment: LTEA_HepaRG_TGFA: Life Technologies and Expression Analysis (LTEA) Assay for Transforming Growth Factor (TGFA) using HepaRG (AID 2283532). An outline of the steps:
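HepaRG (human liver line), 48 h exposure, 8 conc. half-log down from 100 uM, 0.5% DMSO vehicle, duplicates; serum-free induction medium. TGFA mRNA by TaqMan qRT-PCR, ACTB/GAPDH/POLR2A normalization; gain/loss fit vs DMSO.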

Read-out in assay [6]: Transforming Growth Factor (TGFB1), TGFB1 (gene 7040)
As to the kind of experiment: LTEA_HepaRG_TGFB1: Life Technologies and Expression Analysis (LTEA) Assay for Transforming Growth Factor (TGFB1) Transporter using HepaRG (AID 2283533). An outline of the steps: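 Expression change of TGFB1 in human HepaRG cells is measured after a 48 h chemical exposure, up to 100 uM in 0.5% DMSO vehicle. Curves are fitted in both directions relative to the DMSO baseline.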

Read-out in another assay: TIMP1, TIMP1 (gene 7076)
As to the kind of experiment: LTEA_HepaRG_TIMP1: Life Technologies and Expression Analysis (LTEA) Assay for TIMP1 using HepaRG (AID 2283534).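 As to outcome: TaqMan qRT-PCR signal normalized to ACTB GAPDH and POLR2A housekeeping genes.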 An outline of the steps:
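We dosed human liver HepaRG cultures for 48 hours with up to 100 uM test chemical and measured TIMP1 expression by qRT-PCR. Activity in either direction is fitted relative to the 0.5% DMSO vehicle.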

Read-out in assay [7]: sulfotransferase 2A1 (SULT2A1), SULT2A1 (gene 6822)
As to the kind of experiment: LTEA_HepaRG_SULT2A1: Life Technologies and Expression Analysis (LTEA) Assay for sulfotransferase 2A1 (SULT2A1) using HepaRG (AID 2283531). An outline of the steps: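 Cells were plated and cultured 48 h, switched to serum-free induction medium, then dosed in duplicate for 48 h (8 concentrations, max 100 uM). RNA was isolated and SULT2A1 expression measured by qRT-PCR; gain or loss of signal fitted relative to DMSO.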

Read-out in assay [8]: Tumor necrosis factor receptor 1 (TNFRSF1A), TNFRSF1A (gene 7132)
As to the kind of experiment: LTEA_HepaRG_TNFRSF1A: Life Technologies and Expression Analysis (LTEA) Assay for Tumor necrosis factor receptor 1 (TNFRSF1A) using HepaRG (AID 2283535). Summed up:
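Expression of TNFRSF1A in human HepaRG liver cells was measured by qRT-PCR 48 h after chemical dosing (maximum 100 uM). Bidirectional curve fitting used 0.5% DMSO as baseline.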

Active and inactive are the calls of the source. The calls were made as follows: active = hit-call score of the fitted dose curve at least 0.9, where 1 is the maximum; inactive = score below 0.9.

Chain of Nuclear factor erythroid 2-related factor 2 (Homo sapiens) (Q16236 whole entry, looked up): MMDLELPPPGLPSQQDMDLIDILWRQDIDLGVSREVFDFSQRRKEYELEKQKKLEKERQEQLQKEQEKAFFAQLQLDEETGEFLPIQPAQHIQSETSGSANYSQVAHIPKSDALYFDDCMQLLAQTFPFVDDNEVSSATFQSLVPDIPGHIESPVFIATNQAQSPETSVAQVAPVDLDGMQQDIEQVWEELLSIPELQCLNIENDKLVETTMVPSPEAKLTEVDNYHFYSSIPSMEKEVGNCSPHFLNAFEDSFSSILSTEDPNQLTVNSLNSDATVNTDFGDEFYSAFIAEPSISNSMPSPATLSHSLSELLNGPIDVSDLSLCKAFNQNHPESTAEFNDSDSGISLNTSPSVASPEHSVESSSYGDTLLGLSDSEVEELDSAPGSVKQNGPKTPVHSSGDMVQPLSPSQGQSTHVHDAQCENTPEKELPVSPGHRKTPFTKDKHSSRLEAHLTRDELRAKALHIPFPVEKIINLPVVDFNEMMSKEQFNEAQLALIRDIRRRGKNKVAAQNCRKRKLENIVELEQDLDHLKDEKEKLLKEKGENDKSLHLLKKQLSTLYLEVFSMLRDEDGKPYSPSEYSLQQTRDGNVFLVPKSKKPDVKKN
Chain of Signal transducer and activator of transcription 3 (Homo sapiens) (P40763 whole entry, looked up): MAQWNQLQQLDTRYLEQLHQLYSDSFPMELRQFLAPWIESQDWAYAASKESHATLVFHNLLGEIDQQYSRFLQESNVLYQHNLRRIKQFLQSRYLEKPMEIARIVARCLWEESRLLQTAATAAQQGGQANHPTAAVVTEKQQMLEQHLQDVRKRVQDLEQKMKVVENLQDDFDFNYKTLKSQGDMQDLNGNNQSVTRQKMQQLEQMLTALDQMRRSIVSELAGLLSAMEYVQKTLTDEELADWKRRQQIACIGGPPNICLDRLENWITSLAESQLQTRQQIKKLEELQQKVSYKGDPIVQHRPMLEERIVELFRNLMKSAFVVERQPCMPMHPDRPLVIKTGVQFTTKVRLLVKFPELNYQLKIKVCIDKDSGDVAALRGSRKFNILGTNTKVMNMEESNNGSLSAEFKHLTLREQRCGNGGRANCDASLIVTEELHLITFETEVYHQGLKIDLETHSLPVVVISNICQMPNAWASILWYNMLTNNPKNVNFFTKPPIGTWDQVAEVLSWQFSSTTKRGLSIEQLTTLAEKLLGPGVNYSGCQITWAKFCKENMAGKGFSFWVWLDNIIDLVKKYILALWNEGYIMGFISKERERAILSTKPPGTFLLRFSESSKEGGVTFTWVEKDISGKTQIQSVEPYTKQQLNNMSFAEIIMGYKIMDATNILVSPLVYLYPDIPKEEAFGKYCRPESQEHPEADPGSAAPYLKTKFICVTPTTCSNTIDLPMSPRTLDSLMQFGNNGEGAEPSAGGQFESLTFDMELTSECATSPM

For the molecule `COC(=O)c1ccccc1O`, the molecule was called inactive in [1], in assay [2], in [3], in assay [4], in assay [5] and in assay [6]. Moreover, the result with TIMP1, TIMP1 (gene 7076) was inactive.
Consider `O=C(O)c1cccc(N(Cc2cccnc2)c2ccc(OC(F)F)c(OC(F)F)c2)c1`, for which the outcome is “inactive” in assay [1]; “inactive” in assay [2]; “inactive” in assay [3]; “inactive” in assay [5]; “inactive” in [6]; “inactive” with TIMP1, TIMP1 (gene 7076).
By AC50 is commonly meant the midpoint of the concentration-response curve, whichever way the signal moves. Regarding `Fc1ccccc1[C@@H](F)COC1CCC(Nc2ncnc3[nH]ncc23)CC1` (stereo not given in full), the half-maximal activity concentration (AC50) in [1] is 26.5 µM (active); in assay [2], 88.8 µM (active); in assay [4], 8.85 µM (active); in assay [7], 65.7 µM (active); in [5], 50 µM (active). Also, the outcome was “inactive” in assay [3]; “inactive” in assay [6]; “inactive” in the assay with TIMP1, TIMP1 (gene 7076); “inactive” in assay [8].
`O=C(O)c1cccc(Oc2ccccc2)c1`: the molecule was called inactive in [1], in [2], in assay [3], in assay [4], in assay [7] and in assay [5]. Further, the outcome in assay [6] is “inactive”; with TIMP1, TIMP1 (gene 7076), “inactive”; in assay [8], “inactive”.
Turning to `CCCN(C1CCN(C(=O)C2CCNCC2)CC1)[C@@H]1CCc2ccc(OC)cc2C1`, the outcome in [1] was “inactive”; in [2] it was “inactive”; in [3] it was “inactive”; in assay [5], “inactive”; in assay [6], “inactive”; in the assay with TIMP1, TIMP1 (gene 7076) it was “inactive”. Besides, the AC50 in [4] was 0.256 µM (active).
For the molecule `On1ccccc1=S`, the molecule was called inactive in [1], in assay [2], in assay [3], in assay [4], in assay [7] and in assay [5]. The outcome in assay [6] was “inactive”; with TIMP1, TIMP1 (gene 7076) it was “inactive”; in assay [8], “inactive”.
For `O=C1CCCCCN1`, the result in assay [1], in [2], in [3], in [4], in [7] and in assay [5] was inactive. Also, the outcome in assay [6] was “inactive”; with TIMP1, TIMP1 (gene 7076), “inactive”; in [8], “inactive”.
With `CNCc1ccc(NC(=O)c2c[nH]c3c2C(=O)CCC3)cc1`, the molecule was called inactive in [1], in assay [2], in assay [3], in assay [4], in assay [7] and in assay [5]. Besides, the outcome in assay [6] is “inactive”; with TIMP1, TIMP1 (gene 7076), “inactive”; in assay [8] it was “inactive”.
For the molecule `CCN(C(=O)c1cc(C)cc(OC[C@H](C)Nc2ccncc2)c1)C(C)C`, the molecule was called inactive in assay [1], in assay [2], in assay [3], in assay [4], in assay [5] and in assay [6]. Also, the result with TIMP1, TIMP1 (gene 7076) was inactive. Besides, the concentration at half-maximal activity (AC50) in assay [8] is 0.172 µM (active).
Consider `CC[C@H](C)C(=O)O[C@H]1C[C@@H](C)C=C2C=C[C@H](C)[C@H](CC[C@@H]3C[C@@H](O)CC(=O)O3)[C@H]21`, for which the outcome in [1], in [2], in assay [3], in [4], in assay [7] and in assay [5] was inactive. For the same molecule, the outcome in [6] is “inactive”; with TIMP1, TIMP1 (gene 7076), “inactive”; in assay [8] it was “inactive”.
With `COc1ccc(/C=C/S(=O)(=O)NC(=O)c2ccc(C)cc2Cl)cc1`, the outcome in assay [1], in assay [2], in assay [3], in assay [4], in assay [5] and in [6] was inactive. The outcome in the assay with TIMP1, TIMP1 (gene 7076) is “inactive”; in assay [8], “inactive”.
Turning to `C=CC(=C)CCC=C(C)C`, the molecule was classed as inactive in assay [1], in assay [2], in assay [3], in assay [4], in assay [7] and in assay [5]. For the same molecule, the outcome in assay [6] was “inactive”; with TIMP1, TIMP1 (gene 7076), “inactive”; in [8] it was “inactive”.
Turning to `CCCCCCc1ccc(O)cc1O`, the outcome in assay [1], in [2], in assay [3], in assay [4], in assay [5] and in [6] was inactive. Moreover, the outcome in the assay with TIMP1, TIMP1 (gene 7076) was “inactive”; in assay [8], “inactive”.
Turning to `Nc1ccc(Nc2ccccc2)cc1`, the molecule was called inactive in assay [1], in [2], in [3], in assay [4], in assay [5] and in assay [6]. Further, the molecule was classed as inactive with TIMP1, TIMP1 (gene 7076).
As to `CCC(C)(C)C(=O)O[C@H]1C[C@@H](C)C=C2C=C[C@H](C)[C@H](CC[C@@H]3C[C@@H](O)CC(=O)O3)[C@H]21`, the call in assay [1], in assay [2], in assay [3], in [4], in assay [5] and in assay [6] was inactive. Also, the call with TIMP1, TIMP1 (gene 7076) was inactive.
`O=P(OC(CCl)CCl)(OC(CCl)CCl)OC(CCl)CCl`: the outcome is “inactive” in assay [1]; “inactive” in [4]; “inactive” with TIMP1, TIMP1 (gene 7076). For the same molecule, the concentration at half-maximal activity (AC50) is 83 µM (active) in [2]; 85 µM (active) in assay [3]; 83.3 µM (active) in assay [5]; 62.9 µM (active) in assay [6]; 0.231 µM (active) in assay [8].
Regarding `COC(=O)CC(=O)OC`, the result in [1], in assay [2], in assay [3], in [4], in assay [5] and in [6] was inactive. Further, the outcome with TIMP1, TIMP1 (gene 7076) was inactive.
Regarding `Cn1cnc([N+](=O)[O-])c1Sc1ncnc2nc[nH]c12`, the outcome in assay [1], in assay [2], in assay [3], in assay [4], in assay [7] and in assay [5] was inactive. For the same molecule, the outcome was “inactive” with TIMP1, TIMP1 (gene 7076) and “inactive” in assay [8]. Besides, the AC50 in assay [6] is 12.8 µM (active).
On to `Clc1nc(Cl)c(Cl)c(Cl)c1Cl`, for which the result in [1], in assay [2], in assay [3], in [4], in [5] and in [6] was inactive. The call with TIMP1, TIMP1 (gene 7076) was inactive.
For the molecule `Cn1c(=O)c2c(ncn2C)n(C)c1=O`, the molecule was classed as inactive in [1], in assay [2], in assay [3], in assay [4], in assay [7] and in assay [5]. Besides, the outcome in assay [6] was “inactive”; with TIMP1, TIMP1 (gene 7076), “inactive”; in [8], “inactive”.
For the molecule `CCCCCCCCCCCCCCCO`, the outcome in assay [1], in assay [2], in assay [3], in assay [4], in assay [5] and in assay [6] was inactive. Also, the outcome with TIMP1, TIMP1 (gene 7076) was “inactive”; in [8] it was “inactive”.
Take `CC(C)=CCC/C(C)=C\CO`: the outcome in assay [2] was “inactive”; in assay [3], “inactive”; in assay [4] it was “inactive”; in assay [5], “inactive”; in [6], “inactive”; with TIMP1, TIMP1 (gene 7076), “inactive”. In addition, the molecule was classed as inactive in assay [8].
Regarding `C1=CCCC=CCCC=CCC1`, the molecule was classed as inactive in assay [1], in assay [2], in [3], in assay [4], in assay [5] and in [6]. Also, the molecule was classed as inactive with TIMP1, TIMP1 (gene 7076).
Regarding `COCCOc1cc2cc(C(=O)NC3CCN(C(C)C)CC3)n(CC(=O)Nc3ccc(Cl)cn3)c2cn1`, the molecule was classed as inactive in assay [1], in [2], in assay [3], in assay [4], in assay [5] and in assay [6]. Moreover, the half-maximal activity concentration (AC50) with TIMP1, TIMP1 (gene 7076) was 18.2 µM (active).
